Pf growth 48h: Primary qHTS for delayed death inhibitors of the malarial parasite plastid, 48 hour incubation. hit rate 5.9% among 310,000. P. falciparum luciferase growth in erythrocytes, 48 h. Potency, µM (series often up to 28.7 µM), usual class: inhibitors; active means well fitted inhibition curve with a large enough effect; inconclusive means small, poorly fitted or top-dose-only effect, or another doubt; inactive means no such curve, though single readings can be large or run the other way
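Cell-based growth assay: transgenic P. falciparum expressing firefly luciferase, cultured in red cells within RPMI 1640 containing 0.5% w/v Albumax, 24 mM bicarbonate and gentamycin. A drop in luciferase activity indicates inhibition.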
Pf growth 96h: Primary qHTS for delayed death inhibitors of the malarial parasite plastid, 96 hour incubation. P. falciparum luciferase reporter growth, 96 h. Potency, µM (titrated, usually from 28.7 µM), hits mostly inhibitors. hit rate 6.9% among 320,000. AID 504834, 2011; active means well fitted inhibition curve with a large enough effect; inconclusive means small, poorly fitted or top-dose-only effect, or another doubt; inactive means no such curve, though single readings can be large or run the other way
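Plates of compound plus infected erythrocytes (2% hematocrit, 0.05% parasitemia final) incubate 96 hours, 37 C, 5% CO2. Detection reagent added; reduced luminescence from the parasites' luciferase reporter flags inhibition.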
SARS PLP yeast: qHTS of Yeast-based Assay for SARS-CoV PLP; S. cerevisiae expressing SARS-CoV PLpro, growth rescue; Potency, µM (top dose mostly 32.9 µM), actives largely listed as activators; hit rate 0.19% among 330,000; AID 485353, 2010; further: nearly all actives have a fitted effect of over 55% in size
NS1 function inh: qHTS Assay for Inhibitors of Influenza NS1 Protein Function; Potency, µM (titrated, usually from 46.1 µM); hit rate 0.4% among 270,000; further: actives are rising curves; nearly all actives have a fitted effect of over 50% in size
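Growth recovery, yeast-based: influenza A NS1 expressed in S. cerevisiae causes slow growth, and suppressors are detected by OD600. The parent strain without NS1 is used as positive control.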
CHX counter: Cycloheximide Counterscreen for Small Molecule Inhibitors of Shiga Toxin; hit rate 12% among 300,000; cell reporter, cycloheximide protein synthesis inhibition counterscreen; max response, %; AID 2314, 2010; in the data active means max response mostly above about 13%, no sharp cut-off; inactive means mostly below about 14%; further: read at 38.3 µM for the half of the compounds with a filed dose
Shiga inhibitor: A qHTS for Small Molecule Inhibitors of Shiga Toxin; Vero cells, Shiga toxin protein synthesis inhibition reporter; inhibition, % at 38.7 µM; hit rate 9.2% among 290,000; AID 2315, 2010; in the data active means inhibition mostly above about 28%, no sharp cut-off; inactive means mostly below about 43%
Flu NS1 inh: Assay for Inhibitors of Influenza NS1 Protein Function: Hit Validation. shares compounds with NS1 function inh. influenza NS1 function cell assay, 15-point titration. activity change, negative = inhibition, % at 32.9 µM. 1,400 tested, under 10 active. AID 492980, 2010
Of the large screens only hits and unclear results are named; the others gave an inactive call (follow-up assays come after a bar, where shown). Rows were chosen to be rich in hits. Some 21% of all compounds tested hit in one or more screens of this group. Unless noted, the call rests on the fitted dose curve.

CC(C)(C)NC(=O)Cn1nnnc1-c1nonc1N	NS1 function inh inconclusive | Flu NS1 inh inactive
Clc1cccc(CN2CCC(Cc3ccccc3)CC2)c1	NS1 function inh inconclusive | Flu NS1 inh inactive
O=C(O)c1cccc(Nc2nc(Nc3ccccc3)nc(N3CCCC3)n2)c1	none (no result: NS1 function inh)
Cc1cc(NC(=O)NCc2ccccc2)c(=O)n(Cc2ccccc2F)c1	Pf growth 96h inconclusive
O=S(=O)(c1ccc(NC(=S)NCCC(c2ccccc2)c2ccccc2)cc1)N1CCOCC1	Pf growth 48h inconclusive, Pf growth 96h 8.3µM, NS1 function inh 14µM | Flu NS1 inh inactive
Cc1cc(C)c(C#N)c(SCc2ccccc2[N+](=O)[O-])n1	none
CCCCCC(=O)Nc1ccc(C(=O)COC(=O)CN2C(=O)NC3(CCCC3)C2=O)cc1	none (no result: NS1 function inh, CHX counter, Shiga inhibitor)
Cc1nn(-c2cccc(C(=O)O)c2)c(C)c1[N+](=O)[O-]	none (no result: NS1 function inh)
Cc1nn(C)c(C)c1CCC(=O)N1CCCC(N2CCN(c3ccc(F)cc3)CC2)C1 (stereo not drawn)	Pf growth 48h inconclusive, NS1 function inh inconclusive | Flu NS1 inh inactive
CCN(C(=O)COC(=O)c1cc(-c2cccc3ccccc23)nc2ccccc12)C1CCS(=O)(=O)C1 (stereo not drawn)	none
CSc1ccccc1NC(=O)Cn1c([N+](=O)[O-])cnc1C	none
O=C(Nc1ccc(-c2cc3ccccc3oc2=O)c(Cl)c1)c1cccnc1	NS1 function inh 2.2µM | Flu NS1 inh inactive
Cc1cc(=O)[nH]c(SCC(=O)Nc2nc(-c3ccccc3)c(-c3ccccc3)o2)n1	NS1 function inh inconclusive, CHX counter 16 | Flu NS1 inh inactive
COC(=O)c1ccccc1NC(=O)C1CCCO1 (stereo not drawn)	none
COC(=O)C1=C(C)N=c2s/c(=C/c3cccs3)c(=O)n2C1c1cccs1 (stereo not drawn)	Pf growth 48h inconclusive
NC(=O)c1ccsc1NC(=O)C1CCCN1S(=O)(=O)c1ccc(Cl)cc1 (stereo not drawn)	Pf growth 48h inconclusive, NS1 function inh 8.9µM (no result: Pf growth 96h) | Flu NS1 inh inactive
CC1Cc2ccccc2N1C(=O)CSc1nnc(-c2ccccc2)c(-c2ccccc2)n1 (stereo not drawn)	NS1 function inh inconclusive | Flu NS1 inh inactive
Cc1ccc(C2=CC(c3cccs3)n3nnnc3N2)cc1 (stereo not drawn)	NS1 function inh 3.2µM, CHX counter 47 | Flu NS1 inh inactive
Nn1c(SCC(=O)N2CCCCCC2)nnc1-c1ccco1	none (no result: NS1 function inh, CHX counter, Shiga inhibitor)
N=c1c2c(n(Cc3ccc(F)cc3)c3c1CCC3)CCC2	Pf growth 48h 0.12µM, NS1 function inh 1µM | Flu NS1 inh inactive
Cc1oc(-c2ccc(Cl)cc2)nc1CS(=O)CC(=O)NCCCN1CCCC(C)C1 (stereo not drawn)	none (no result: SARS PLP yeast)
Cc1nnc(SCC(=O)Nc2nc3c(s2)CC(C)CC3)s1 (stereo not drawn)	NS1 function inh inconclusive, CHX counter 37, Shiga inhibitor 60 | Flu NS1 inh inactive
O=C(CSc1nnc(Nc2ccccc2)s1)Nc1cccc(S(=O)(=O)N2CCCCC2)c1	Pf growth 48h inconclusive, NS1 function inh 11µM, CHX counter 49, Shiga inhibitor 58 | Flu NS1 inh inconclusive
Cc1cc(NC(=O)c2cc([N+](=O)[O-])cc([N+](=O)[O-])c2)no1	Pf growth 48h inconclusive, Pf growth 96h inconclusive
CN(c1ccc(C(=O)N2CCCCC2)cc1)S(C)(=O)=O	NS1 function inh 14.1µM | Flu NS1 inh inactive
Cc1ccc(NCCNc2ccc(C)cc2)cc1	none (no result: Pf growth 96h)
COC(=O)c1cn(NC(=O)C2COc3ccccc3O2)c(=O)c2ccccc12 (stereo not drawn)	none
C/C(=N/NC(=O)c1ccccc1)C1=C(O)CC(C)(C)CC1=O	Pf growth 96h inconclusive
COc1ccc(C2C(C(=O)c3sc(C)nc3C)=C(O)C(=O)N2CCCn2ccnc2)cc1OC (stereo not drawn)	NS1 function inh 1.8µM | Flu NS1 inh inactive
Cc1cc2cc(CNC(=O)c3ccc(S(=O)(=O)N4CCCCC4)cc3)ccc2[nH]1	Pf growth 48h inconclusive, Pf growth 96h inconclusive, NS1 function inh 11.2µM | Flu NS1 inh inactive
Cc1sc2ncn(CC(=O)N3CCN(c4ccc(F)cc4)CC3)c(=O)c2c1S(=O)(=O)N1CCOCC1	none
